Assay results: PubChem BioAssay (Tox21)
Records with an inconclusive call do not appear. Entries that show only a call come without a potency. Active and inactive are the calls of the source. Unless noted, the call rests on the fitted dose curve.

How the values were obtained:
[1] = qHTS assay to identify small molecule antagonists of the sonic hedgehog signaling (Shh) pathway (AID 1259369); further: nearly all actives have a fitted effect of over 45% in size; further: potency means the concentration at half of the fitted maximal effect
How it was run: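 Antagonist mode: compound added to 3T3 Gli1-Luc cells followed by conditioned-medium stimulation, 24 h at 37 C, 5% CO2. Inhibition taken as loss of Gli1-driven luciferase luminescence.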

[2] = qHTS assay to identify small molecule agonists of the androgen receptor (AR) signaling pathway in the presence of an antagonist - cell viability counter screen (AID 1259379; active means well fitted curve in the direction sought with a large enough effect in the repeat runs; an effect the other way counts as inactive or inconclusive;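 further: MDA-kb2 human breast cancer cells carrying an MMTV luciferase reporter; series mostly up to about 92 µM; nearly all actives have a fitted effect of over 25% in size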)
How it was run: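 Cytotoxicity counter-screen run in the same wells as the nilutamide-challenged (3.0 µM final) AR agonist assay in MDA-kb2 cells. Compounds tested at 15 concentrations for 16 h, 37 °C without CO2; CellTiter-Fluor fluorescence read.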

[3] = qHTS assay to identify small molecule agonists of the estrogen receptor beta (ER-beta) signaling pathway - cell viability counter screen (AID 1259380; active means well fitted curve in the direction sought with a large enough effect in the repeat runs; an effect the other way counts as inactive or inconclusive; further: nearly all actives have a fitted effect of over 30% in size)
How it was run: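 Cell viability counter screen: CellTiter-Glo luminescence (30 min, room temperature) measured in the same wells as the beta-lactamase readout, after 16 hr compound exposure at 37C of ER-beta-bla HEK293T cells in 2% charcoal-stripped FBS medium.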

[4] = qHTS assay to identify small molecule antagonists of the estrogen receptor beta (ER-beta) signaling pathway - cell viability counter screen (AID 1259382; active means well fitted curve in the direction sought with a large enough effect in the repeat runs; an effect the other way counts as inactive or inconclusive; further: series mostly up to about 92 µM; nearly all actives have a fitted effect of over 55% in size)
How it was run: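 Cytotoxicity was measured in the same wells by CellTiter-Glo luminescence after 30 min at room temperature. Cells were ER-beta-bla HEK293T in charcoal-stripped serum, given compound together with 1 nM E2 and incubated 16 h at 37C.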

[5] = biological target: Estrogen receptor (Homo sapiens) (UniProt P03372); experiment: qHTS assay to identify small molecule agonists of the estrogen receptor alpha (ER-alpha) signaling pathway in the presence of an antagonist (AID 1259383); further: nearly all actives have a fitted effect of over 15% in size; further: potency means the concentration at half of the fitted maximal effect
Chain of Estrogen receptor (Homo sapiens) (P03372 whole entry, looked up): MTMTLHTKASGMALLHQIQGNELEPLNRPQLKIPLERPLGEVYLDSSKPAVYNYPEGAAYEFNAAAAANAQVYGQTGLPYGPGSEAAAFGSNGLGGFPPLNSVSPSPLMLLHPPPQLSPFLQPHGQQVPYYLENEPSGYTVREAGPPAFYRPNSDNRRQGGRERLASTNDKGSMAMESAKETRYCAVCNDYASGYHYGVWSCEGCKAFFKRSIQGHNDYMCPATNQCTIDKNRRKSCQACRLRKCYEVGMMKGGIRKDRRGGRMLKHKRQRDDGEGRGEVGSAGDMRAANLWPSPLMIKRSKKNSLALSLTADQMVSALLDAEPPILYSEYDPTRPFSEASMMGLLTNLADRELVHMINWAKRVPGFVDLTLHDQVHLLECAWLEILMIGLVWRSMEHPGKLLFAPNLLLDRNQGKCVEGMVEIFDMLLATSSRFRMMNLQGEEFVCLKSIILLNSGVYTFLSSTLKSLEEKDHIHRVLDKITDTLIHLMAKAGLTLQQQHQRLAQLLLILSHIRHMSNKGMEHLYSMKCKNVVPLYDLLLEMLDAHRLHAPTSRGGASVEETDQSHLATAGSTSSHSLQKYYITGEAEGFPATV
How it was run: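 Agonist-mode confirmation run in the presence of 10.0nM (final) ICI-182,780 antagonist. The reporter was ERE-driven luciferase in VM7Luc4E2 cells, grown in charcoal-stripped serum. Cells were exposed to 15-concentration compound series for 22hr, then ONE-Glo luminescence was read.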

[6] = qHTS assay to identify small molecule agonists or antagonists of the thyroid stimulating hormone receptor (TSHR) signaling pathway - wild type cell line counter screen (AID 1259384); further: potency means the concentration at half of the fitted maximal effect
How it was run: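 Wild-type Hek293 cells, 800/well, 18 h at 37C, then compound with Ro20-1724 for 30 min RT. cAMP by HTRF (cAMP-d2/anti-cAMP cryptate), 1 h RT, fluorescence read. 15 concentrations, triplicates.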

[7] = biological target: Thyrotropin receptor (Homo sapiens) (UniProt P16473); experiment: qHTS assay to identify small molecule antagonists of the thyroid stimulating hormone receptor (TSHR) signaling pathway (AID 1259385); further: nearly all actives have a fitted effect of over 20% in size
Chain of Thyrotropin receptor (Homo sapiens) (P16473 whole entry, looked up): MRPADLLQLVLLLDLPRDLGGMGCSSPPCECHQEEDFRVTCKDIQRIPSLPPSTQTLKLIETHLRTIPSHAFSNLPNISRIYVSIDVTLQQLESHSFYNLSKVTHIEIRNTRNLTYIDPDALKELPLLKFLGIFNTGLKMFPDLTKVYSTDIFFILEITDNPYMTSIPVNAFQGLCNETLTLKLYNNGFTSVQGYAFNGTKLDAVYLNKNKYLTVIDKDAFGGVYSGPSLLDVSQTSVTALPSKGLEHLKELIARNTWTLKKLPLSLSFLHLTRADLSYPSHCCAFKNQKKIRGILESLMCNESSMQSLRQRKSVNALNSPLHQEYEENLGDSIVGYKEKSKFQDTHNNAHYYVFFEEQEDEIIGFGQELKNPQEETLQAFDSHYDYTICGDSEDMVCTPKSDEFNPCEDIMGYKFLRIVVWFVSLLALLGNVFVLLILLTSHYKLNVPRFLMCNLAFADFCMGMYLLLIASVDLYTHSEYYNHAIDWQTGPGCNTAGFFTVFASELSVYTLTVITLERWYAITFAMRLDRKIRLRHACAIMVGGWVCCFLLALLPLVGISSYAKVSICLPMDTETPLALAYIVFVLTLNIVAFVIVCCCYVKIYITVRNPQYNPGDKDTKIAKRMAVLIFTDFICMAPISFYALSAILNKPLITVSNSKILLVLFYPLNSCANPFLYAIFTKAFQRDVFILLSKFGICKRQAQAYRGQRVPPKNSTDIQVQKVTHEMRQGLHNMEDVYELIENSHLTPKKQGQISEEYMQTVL
How it was run: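 TSHR-HEK293 cells (800/well) plated 18 h, then compounds with Ro20-1724 and TSH at 1.5 ng/mL final, 30 min at room temperature. cAMP quantified by HTRF (cAMP-d2/anti-cAMP-cryptate, 1 h); 15 concentrations in triplicate.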

[8] = biological target: Estrogen receptor beta (Homo sapiens) (UniProt Q92731); experiment: qHTS assay to identify small molecule antagonists of the estrogen receptor beta (ER-beta) signaling pathway (AID 1259378; active means well fitted inhibition curve with a large enough effect in the signal ratio in the repeat runs, not every such curve was filed as active; the % refers to the signal ratio)
Chain of Estrogen receptor beta (Homo sapiens) (Q92731 whole entry, looked up): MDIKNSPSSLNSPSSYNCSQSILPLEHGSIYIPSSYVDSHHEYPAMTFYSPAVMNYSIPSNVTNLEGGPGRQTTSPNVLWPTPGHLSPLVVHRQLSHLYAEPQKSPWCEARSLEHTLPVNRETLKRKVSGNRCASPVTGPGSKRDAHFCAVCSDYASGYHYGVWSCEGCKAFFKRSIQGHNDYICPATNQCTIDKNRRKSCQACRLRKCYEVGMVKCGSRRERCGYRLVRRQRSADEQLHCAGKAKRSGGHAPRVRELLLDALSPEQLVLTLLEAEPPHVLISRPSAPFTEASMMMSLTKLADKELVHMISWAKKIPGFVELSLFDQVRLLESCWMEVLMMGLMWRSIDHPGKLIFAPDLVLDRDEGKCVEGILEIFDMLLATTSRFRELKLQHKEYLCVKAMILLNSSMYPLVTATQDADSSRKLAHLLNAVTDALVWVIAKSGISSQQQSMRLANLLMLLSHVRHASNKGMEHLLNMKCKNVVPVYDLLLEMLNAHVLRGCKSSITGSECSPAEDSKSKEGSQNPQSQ
How it was run: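 ER-beta-UAS-bla HEK293T cells in 2% charcoal-stripped FBS medium treated with compound plus 1nM final 17-beta-estradiol for 16 hr at 37C. Beta-lactamase reporter read by FRET substrate fluorescence after 2 hours at room temperature.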

[9] = biological target: Androgen receptor (Homo sapiens) (UniProt P10275); experiment: qHTS assay to identify small molecule agonists of the androgen receptor (AR) signaling pathway in the presence of an antagonist (AID 1259381); further: nearly all actives have a fitted effect of over 15% in size
Chain of Androgen receptor (Homo sapiens) (P10275 whole entry, looked up): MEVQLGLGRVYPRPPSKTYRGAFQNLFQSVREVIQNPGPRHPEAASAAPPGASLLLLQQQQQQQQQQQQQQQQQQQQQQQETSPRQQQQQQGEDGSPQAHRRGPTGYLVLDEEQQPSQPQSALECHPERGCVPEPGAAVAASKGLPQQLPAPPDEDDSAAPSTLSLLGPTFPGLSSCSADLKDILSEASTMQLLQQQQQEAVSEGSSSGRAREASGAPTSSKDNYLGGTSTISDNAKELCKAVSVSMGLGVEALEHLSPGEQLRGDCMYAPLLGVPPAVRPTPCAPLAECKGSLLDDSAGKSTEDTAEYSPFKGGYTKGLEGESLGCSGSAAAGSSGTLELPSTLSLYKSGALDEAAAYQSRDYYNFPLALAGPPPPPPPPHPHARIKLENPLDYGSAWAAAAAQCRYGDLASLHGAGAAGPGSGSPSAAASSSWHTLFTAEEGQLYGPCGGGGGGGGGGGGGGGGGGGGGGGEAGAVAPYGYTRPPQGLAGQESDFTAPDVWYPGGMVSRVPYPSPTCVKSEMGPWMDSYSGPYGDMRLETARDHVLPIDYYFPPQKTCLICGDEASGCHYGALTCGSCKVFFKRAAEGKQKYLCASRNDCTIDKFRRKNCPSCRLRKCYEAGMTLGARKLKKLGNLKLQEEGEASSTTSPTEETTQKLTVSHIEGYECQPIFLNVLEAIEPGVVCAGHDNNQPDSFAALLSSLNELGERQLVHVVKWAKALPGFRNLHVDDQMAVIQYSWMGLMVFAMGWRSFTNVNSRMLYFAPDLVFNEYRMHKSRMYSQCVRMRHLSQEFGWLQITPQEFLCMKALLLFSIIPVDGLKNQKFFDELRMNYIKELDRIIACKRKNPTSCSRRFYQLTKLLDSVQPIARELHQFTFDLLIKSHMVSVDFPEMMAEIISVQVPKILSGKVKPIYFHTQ
How it was run: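 Agonist-mode confirmation run against 3.0 uM final nilutamide: compounds titrated at 15 concentrations onto MDA-kb2 MMTV-luciferase reporter cells. Luminescence measured with ONE-Glo following 16 hr incubation, 37C, 0% CO2.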

| Structure (SMILES) | Potency [1] | Potency [2] | Potency [3] | Potency [4] | Potency [5] | Potency [6] | Potency [7] | Potency [8] | Potency [9] |
| --- | --- | --- | --- | --- | --- | --- | --- | --- | --- |
| Cc1nc(N)nc(N)n1 | inactive | inactive | inactive | inactive | inactive | inactive |  |  |  |
| O=C(Oc1ccc(Br)cc1)N1CCN2CCC1CC2 | inactive | inactive | inactive | inactive | inactive | inactive | inactive |  |  |
| Cc1cc(C)nc(Nc2ccccc2)n1 | inactive | inactive | inactive | inactive | inactive | inactive | inactive |  |  |
| CCCCc1c(C)nc(NCC)[nH]c1=O | inactive | inactive | inactive |  |  | inactive | inactive | inactive |  |
| CC(N)=S | inactive | inactive | inactive | inactive |  | inactive | inactive | inactive |  |
| O=C(O)c1cccc(Cl)c1 | inactive | inactive | inactive | inactive |  | inactive | inactive | inactive |  |
| COc1cc(OC)nc(NC(=O)NS(=O)(=O)c2ncccc2OCC(F)(F)F)n1 | inactive | inactive |  | inactive | inactive | inactive | inactive | inactive |  |
| O=[N+]([O-])c1ccc(CBr)cc1 | inactive | inactive | inactive | inactive | inactive | inactive | inactive |  |  |
| COP(N)(=S)Oc1ccccc1C(=O)OC(C)C (centres undefined) | inactive | inactive | inactive | inactive | inactive | inactive | inactive |  | inactive |
| C[N+](=O)[O-] | inactive | inactive | inactive | inactive | inactive | inactive |  |  |  |
| CCCCOC(=O)c1ccccc1N | inactive | inactive |  | inactive |  |  |  | inactive |  |
| CCSC(=O)N(CC)C1CCCCC1 | inactive | inactive | inactive | inactive | inactive | inactive | inactive |  |  |
| c1coc(-c2nc3ccccc3[nH]2)c1 | inactive | inactive |  | inactive | 7.7 µM (active) | inactive | inactive | inactive |  |
| CCOP(=O)(N=C1SCCS1)OCC | inactive | inactive |  | inactive |  | inactive | inactive | inactive |  |
| CC(C=O)Cc1ccc2c(c1)OCO2 (centres undefined) | inactive | inactive | inactive | inactive |  | inactive | inactive | inactive |  |
| NC(=O)c1cc([N+](=O)[O-])cc([N+](=O)[O-])c1 | inactive | inactive | inactive | inactive | inactive | inactive | inactive | inactive |  |
| CNCC(=O)c1ccc(O)c(O)c1 | inactive | inactive | inactive | inactive | inactive | 4.22 µM (active) | inactive | inactive |  |
| O=[N+]([O-])c1cccc2cccnc12 | inactive | inactive | inactive | inactive | inactive | inactive | inactive |  |  |
| CNC(=O)Oc1ccc(N(C)C)c(C)c1 | inactive | inactive | inactive | inactive | inactive | inactive | inactive |  |  |
| CC1=C(C(=O)Nc2ccccc2)S(=O)(=O)CCO1 | 3.06 µM (active) | inactive | inactive | inactive | inactive | inactive | inactive |  |  |
| C=CC1CC=CCC1 (centres undefined) | inactive | inactive | inactive | inactive |  | inactive | inactive | inactive |  |
| CCC#N | inactive | inactive | inactive | inactive |  | inactive | inactive | inactive |  |
| COCC(=O)N(c1c(C)cccc1C)N1CCOC1=O | inactive | inactive | inactive | inactive |  |  |  |  |  |
